PubChem BioAssay (NCI)
This is part of a sample that, as a whole, favours compounds with a hit. Of some 83,000 tested, about 20% had one in any assay.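 Single-dose data. Exposure time 48 hours. Values below 10 considered active.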 Values without a mark were called inactive. Calls of active or inactive are those of the source.

Key:
Assay in all cases: NCI-60 one-dose screen, 48 h (100 = growth as untreated, 0 = no growth, -100 = all killed)
Details in all cases: 10 µM
[1] = tested on: SR leukemia
[2] = tested on: RPMI-8226 leukemia
[3] = tested on: OVCAR-8 ovarian
[4] = tested on: OVCAR-4 ovarian
[5] = tested on: SK-OV-3 ovarian
[6] = tested on: IGROV1 ovarian
[7] = tested on: OVCAR-3 ovarian
[8] = tested on: HS 578T breast
[9] = tested on: NCI/ADR-RES ovarian
[10] = tested on: OVCAR-5 ovarian

| Structure (SMILES) | growth [1] | growth [2] | growth [3] | growth [4] | growth [5] | growth [6] | growth [7] | growth [8] | growth [9] | growth [10] |
| --- | --- | --- | --- | --- | --- | --- | --- | --- | --- | --- |
| COc1ccc(-c2nnc(SCC(=O)Nc3ccc(C(=O)/C=C/c4ccccc4)cc3)n2-c2ccccc2)cc1OC | 57.5% | 23.4% | 51.3% | 62.5% | 101% | 87.4% | 88.8% | 83.1% | 88.3% |  |
| CCOc1ccccc1/C=N/N1CCCCCC1 | 89.3% | 110% | 103% |  | 95.9% |  | 97.1% | 96% | 100% | 107% |
| COc1cc(C2CC(c3ccc4c(c3)OCO4)=NN2c2ccccc2)cc(OC)c1OC (stereo not drawn) | 71.9% | 75.7% | 99.3% |  | 107% |  | 89.8% | 93.6% | 77.7% |  |
| OC(CCN1CCCC1)(c1ccccc1)C1CCCCC1 (stereo not drawn) | 123% | 114% | 104% | 104% | 120% |  | 105% | 103% | 105% |  |
| O=C(CCl)Oc1ccc(OC(=O)CCl)cc1 | 68.7% | 25.7% | 88.8% | 91.3% |  | 93.1% | 77.6% | 82.4% | 79.4% |  |
| O=C(COc1cccc(/C=C2\CSc3ccc(Cl)cc3C2=O)c1)c1ccc(Cl)cc1 | -3.18% (active) | -25.1% (active) | 66.9% | 75% | 86.2% |  | 90.3% | 93% | 72.8% |  |
| CC(=O)OC1CC2C(C)(C)CCC[C@]2(C)C2=C1C(O)=C(C(C)C)C(=O)C2=O (stereo partly drawn) | 2.66% (active) | 4.43% (active) | 13.4% |  | 19.3% |  | -54% (active) | 28.9% | 3.62% (active) | -39.3% (active) |
| COc1ccc2c(c1)CC=C1[C@@H]2CC[C@]2(C)C(=O)/C(=N/O)C[C@@H]12 | 74.6% | 83.8% | 102% |  | 116% |  | 106% | 90.3% | 90.3% | 86.1% |
| CCOC(=O)c1cc(C(=O)c2ccc(F)cc2F)n2ccccc12 | 73% | 77.6% | 88% | 97.8% | 88.7% | 82.3% | 103% | 93.2% | 88.5% |  |
| CCn1cc(C(=O)O)c(=O)c2cc(F)c(N3CCNCC3)cc21 | 100% | 104% | 97% | 111% | 113% |  | 114% | 111% | 110% |  |
| O=[N+]([O-])c1cccc(/C=N/NC(=S)NC23CC4CC(CC(C4)C2)C3)c1 | 81.4% | 93.1% | 40.6% | 39.5% | 62.4% | 76.3% | 85.9% | 67.5% | 67.2% |  |
| O=C(CCn1cnc2c(cc(-c3ccccc3)n2-c2ccccc2)c1=O)Nc1ccc(F)cc1 | 72.3% | 79.3% | 54% |  | 64.6% | 81.3% | 76.7% | 63.1% | 55.1% |  |
| COc1cc2cc(Oc3ccc(NC(=O)Nc4cccc(C(F)(F)F)c4)cc3)c(C)nc2cc1OC | -6.62% (active) | -5.94% (active) | 8.32% (active) | 31.7% | 3.35% (active) | 8.77% (active) | -0.54% (active) | 22.5% | 6.98% (active) |  |
| CC(=O)Oc1cc(OC(C)=O)c2ccccc2c1OC(C)=O | 69.4% | 72.5% | 81.9% | 86% | 76.8% | 63.1% | 84.1% | 83% | 88.9% |  |
| COc1cc2cc(Oc3ccc(NC(=O)Nc4ccc(Cl)c(Cl)c4)cc3)c(C)nc2cc1OC | 18% | 4.2% (active) | 15% | 31.9% | 28.6% | 18.6% | -10% (active) | 45.1% | 17.1% |  |
| COc1cc(/C=C2\CCCC3C2=Nc2ccccc2NC3c2cc(OC)c(OC)c(OC)c2)cc(OC)c1OC (stereo not drawn) | 2.76% (active) | -10.9% (active) | 18.7% | 33.5% | 45.4% | -21% (active) |  | 53.2% | 5.96% (active) |  |
| COc1ccc(C(=O)c2cc3c(OC)c(OC)c(OC)cc3[nH]2)cc1 | -47.8% (active) | 31.4% | 62.8% | 62.7% | 86.4% | 35% | 45.1% | 51.8% | 18.6% |  |
| O=[N+]([O-])c1ccc2ncccc2c1Cl | 7.28% (active) | 38.7% | 18.6% |  | 63.6% |  | 40.7% | 67% | 29.2% | 85.3% |

| Structure (SMILES) | growth [1] | growth [2] | growth [3] | growth [4] | growth [5] | growth [6] | growth [7] | growth [8] | growth [9] | growth [10] |
| --- | --- | --- | --- | --- | --- | --- | --- | --- | --- | --- |
| COc1ccc2nc3cc(Cl)ccc3c(NCCCNCCO)c2c1 | -8.29% (active) | -12.1% (active) | -23.2% (active) |  |  | 2.85% (active) |  | 6.23% (active) | 62.4% | -9.73% (active) |
| CCN(CC)CCCC(C)Nc1c2ccc(Cl)cc2nc2ccc(OC)cc12 (stereo not drawn) | 0.997% (active) | -6.19% (active) | 16.6% | -7.7% (active) | 39.3% |  | 31% | 57.4% | 31.9% |  |
| CCN(CCCNc1cc2c(c(N)c1S(=O)(=O)O)C(=O)c1ccccc1C2=O)c1ccccc1 | 118% | 101% | 96.4% | 109% | 100% | 114% | 111% | 93.5% | 99.8% |  |
| COc1cc2ncnc(NC3CCC(O)CC3)c2cc1OC (stereo not drawn) | 77.4% | 104% | 97.4% | 103% | 109% | 97.1% | 111% | 95.5% | 100% |  |
| CC(C)C1=C(O)C2=C(C(=O)C1=O)[C@@]1(C)CCCC(C)(C)[C@@H]1CC2 | 48% | 55.2% | 70% |  | 95.5% |  | 61% | 85% | 39.7% | 108% |
| OC(CNc1ccnc2cc(Cl)ccc12)CNC1CCCCC1 (stereo not drawn) | 23.1% | 65% | 87.9% | 76% | 85.1% | 103% | 89.4% | 83.8% | 90.7% |  |
| COc1ccc(NC(=O)C2CC3C=CC2C3)c([N+](=O)[O-])c1 (stereo not drawn) | 85.4% | 104% | 101% | 92.7% | 102% | 108% | 99.4% | 95.4% | 97.6% |  |
| O=C(N/N=C/c1ccc(Cl)cc1)c1ccc(Cc2n[nH]c(=O)c3cccnc23)cc1 | 135% | 117% | 100% | 106% | 103% | 102% | 106% | 108% | 101% |  |
| N#Cc1ccc(C(=O)CSc2nccc(Nc3ccc(C(=O)O)cc3)n2)cc1 | 106% | 108% | 106% | 115% | 106% | 102% | 110% | 98.7% | 108% |  |
| OCCn1cccn1 | 101% | 98.2% | 116% | 117% | 104% |  |  | 111% | 97.5% |  |
| S=C(SSC(=S)N(c1ccccc1)c1ccccc1)N(c1ccccc1)c1ccccc1 | 92.6% | 97.1% | 89.8% | 113% | 100% | 111% | 102% | 108% | 105% |  |
| O=C(CC(CC(=O)c1ccccc1)c1ccccc1O)c1ccccc1 | 92.9% | 85.2% | 95.9% | 91.2% | 94.5% | 101% | 94.3% | 86.6% | 92.1% |  |
| CSc1nc2c(c(=O)n1C)CN(Cc1ccccc1)C(=O)CN2 | -9.52% (active) | 109% | 106% | 91% | 99% | 97.6% | 98.6% | 101% | 85.5% |  |
| NC(N)=N/N=C(\c1ccccc1)C(O)c1ccccc1 (stereo not drawn) | 95.9% | 94.5% | 105% | 105% | 94.2% | 100% | 111% |  | 111% |  |
| Nc1ccn(Cc2nnc(CCC(=O)c3nc4ccccc4[nH]3)o2)c(=O)n1 | 14.9% | 73.1% | 88.5% |  | 98.7% | 65.3% | 102% | 81.3% | 86.1% |  |
| CSc1ccc(-c2cc(-c3ccc(NC(=O)CCCN4CCCC4)cc3)nc(-c3ccc(NC(=O)CCCN4CCCC4)cc3)c2)cc1 | 32.2% | 73.2% | 76.4% |  | 75.2% |  |  | 55% | 95.5% | 72.3% |
| C[C@]12CCC3c4ccc(O)cc4C[C@@H](CCCCCCCCCS(=O)CCCC(F)(F)C(F)(F)F)C3C1CC[C@@H]2O (stereo partly drawn) | 44.6% | 62.5% | 77.7% | 66.2% | 103% | 92.3% | 88.4% | 81.4% | 70.4% |  |
